Among the data in PubChem BioAssay (NCATS) are Potency values, retold here.

SMILES strings stand for the structures. Records with an inconclusive call do not appear. Where a call stands in place of a potency, no number is given. Active and inactive are the calls of the source. Calls come from the whole dose curve; tested in HEK293 reporter line.
Note: nearly all actives have a fitted effect of over 80% in size.

The nature of one test: qHTS for Inhibitors of the Functional Ribonucleoprotein Complex (vRNP) of Lassa (LASV) Arenavirus: Viability assay - alamar blue signal for LASV Primary Screen (AID 1347083). The conditions noted are these: cell viability, alamar blue fluorescence (LASV minigenome counter-screen); series mostly up to 57.5 µM. (In general: qHTS replaces the single test concentration by a dilution series.)
As for `O=C(O)c1cc(=O)c2ccccc2o1`, the Potency result is “inactive”.
The same measure, in the same setting: the entry for `CC(C(=O)O)c1ccc(C(=O)c2ccccc2)s1` (stereo unspecified) is “inactive”; for `CCCCCCCCCCCCOCCO` it is “inactive”; for `Cc1cc(C)nc(NS(=O)(=O)c2ccc(N)cc2)n1` it is “inactive”.
As for `CCOC(=O)C1=C(C)NC(C)=C(C(=O)OC)C1c1cccc([N+](=O)[O-])c1` (stereo unspecified), the Potency result is “inactive”.
Consider `O=C1CC(c2ccc(Cl)cc2)CC(=O)N1`, for which the Potency entry is “inactive”.
Same read-out and setting: the entry for `Cc1cc(O)cc(C)c1Cl` is “inactive”; for `CCN(CC)C(=O)c1ccc(O)c(OC)c1` it is “inactive”; for `CCCCCCCN(CC)CCCC(O)c1ccc(NS(C)(=O)=O)cc1` (stereo unspecified) it is “inactive”.
On to `CC(O)C(=O)O` (stereo unspecified), for which the Potency result was “inactive”.
On the same count and under the same terms, as for `COc1cc(OC)c(C(=O)CCCN2CCCC2)c(OC)c1`, the entry is “inactive”.
The same measure, in the same setting: the entry for `NS(=O)(=O)c1ccc(C(=O)O)cc1` is “inactive”.
For `OC1(c2ccc(Cl)cc2)CCNCC1`, the Potency entry was “inactive”.
Still for that read-out and setting: as for `Cc1cccc(C)c1NC(=O)c1cc(S(N)(=O)=O)c(Cl)cc1O`, the entry is “inactive”; as for `O=C(O)Cc1sc(-c2ccccc2)nc1-c1ccc(Cl)cc1`, “inactive”; as for `CN=C(NC#N)NCCSCc1nc[nH]c1C`, “inactive”.
Still for that read-out and setting: as for `CCCCOC(=O)c1ccc(O)cc1`, the entry is “inactive”; as for `C[N+](C)(C)CCCCCC[N+](C)(C)C`, “inactive”.
Turning to `CC(=O)OCC1=C(C(=O)O)N2C(=O)[C@@H](NC(=O)Cc3cccs3)[C@H]2SC1`, the Potency result is “inactive”.
As for `CCn1cc(C(=O)O)c(=O)c2cc(F)c(N3CCNC(C)C3)c(F)c21` (stereo unspecified), the Potency entry was “inactive”.
Same read-out and setting: the entry for `Clc1ccc2nsnc2c1NC1=NCCN1` is “inactive”; for `O=C1[C@@H]2[C@H]3CC[C@H](C3)[C@@H]2C(=O)N1CCCCN1CCN(c2ncccn2)CC1` it is “inactive”; for `CCOC(=O)c1ccccc1O` it is “inactive”.
The same measure, in the same setting: as for `COCCc1ccccn1`, the entry is “inactive”.
Still for that read-out and setting: as for `O=c1cc[nH]c(=S)[nH]1`, the entry is “inactive”.
Consider `CC(=O)[C@H]1CC[C@H]2[C@@H]3C[C@H](C)C4=CC(=O)CC[C@]4(C)[C@H]3[C@@H](O)C[C@]12C`, for which the Potency entry was “inactive”.
Consider `O=C(N/N=C/c1ccccc1O)c1ccncc1`, for which the Potency result was “inactive”.
Regarding `CN=C(N)NC(=O)Nc1c(C)cccc1C`, the Potency entry was “inactive”.
Turning to `COc1cc(NS(=O)(=O)c2ccc(N)cc2)nc(C)n1`, the Potency result is “inactive”.
Still for that read-out and setting: the entry for `O=c1[nH]c(=O)n([C@H]2C[C@H](O)[C@@H](CO)O2)cc1Br` is “inactive”; for `OCc1ccc(Cl)cc1Cl` it is “inactive”; for `CO/N=C(/C(=O)N[C@@H]1C(=O)N2C(C(=O)OCOC(=O)C(C)(C)C)=C(C)CS[C@H]12)c1csc(N)n1` it is “inactive”.
For `N[C@@H](COP(=O)(O)O)C(=O)O`, the Potency result is “inactive”.
Same read-out and setting: as for `O=C(O)CN(CCN(CC(=O)O)CC(=O)O)CCN(CC(=O)O)CC(=O)O`, the entry is “inactive”; as for `CN[C@@H]1[C@H](O)[C@H](NC)[C@H]2O[C@@]3(O)C(=O)C[C@@H](C)O[C@H]3O[C@@H]2[C@H]1O`, “inactive”; as for `Cc1ccc(C(=O)C(C)CN2CCCCC2)cc1` (stereo unspecified), “inactive”.
The same measure, in the same setting: as for `CCc1cccc(CC)c1NC(=O)CN(CC(=O)O)CC(=O)O`, the entry is “inactive”; as for `O=C(O)c1cc(=O)c2c(OCC(O)COc3cccc4oc(C(=O)O)cc(=O)c34)cccc2o1`, “inactive”.

A short description of another test: qHTS for Inhibitors of the Functional Ribonucleoprotein Complex (vRNP) of Lymphocytic Choriomeningitis Arenaviruses (LCMV): Viability assay - alamar blue signal for LCMV Primary Screen (AID 1347085). Particulars: alamar blue viability counter-screen, LCMV vRNP screen cells; series mostly up to 57.5 µM.
`O=C(O)c1cc(=O)c2ccccc2o1`: the Potency entry was “inactive”.
With `CC(C(=O)O)c1ccc(C(=O)c2ccccc2)s1` (stereo unspecified), the Potency result was “inactive”.
Take `CCCCCCCCCCCCOCCO`: the Potency entry is “inactive”.
Regarding `Cc1cc(C)nc(NS(=O)(=O)c2ccc(N)cc2)n1`, the Potency result was “inactive”.
The same measure, in the same setting: as for `CCOC(=O)C1=C(C)NC(C)=C(C(=O)OC)C1c1cccc([N+](=O)[O-])c1` (stereo unspecified), the entry is “inactive”; as for `O=C1CC(c2ccc(Cl)cc2)CC(=O)N1`, “inactive”; as for `Cc1cc(O)cc(C)c1Cl`, “inactive”.
Regarding `CCN(CC)C(=O)c1ccc(O)c(OC)c1`, the Potency entry is “inactive”.
Take `CCCCCCCN(CC)CCCC(O)c1ccc(NS(C)(=O)=O)cc1` (stereo unspecified): the Potency entry is “inactive”.
As to `CC(O)C(=O)O` (stereo unspecified), the Potency entry is “inactive”.
As for `COc1cc(OC)c(C(=O)CCCN2CCCC2)c(OC)c1`, the Potency entry is “inactive”.
With `NS(=O)(=O)c1ccc(C(=O)O)cc1`, the Potency result was “inactive”.
Still for that read-out and setting: the entry for `OC1(c2ccc(Cl)cc2)CCNCC1` is “inactive”; for `Cc1cccc(C)c1NC(=O)c1cc(S(N)(=O)=O)c(Cl)cc1O` it is “inactive”.
For the compound `O=C(O)Cc1sc(-c2ccccc2)nc1-c1ccc(Cl)cc1`, the Potency entry is “inactive”.
As to `CN=C(NC#N)NCCSCc1nc[nH]c1C`, the Potency entry was “inactive”.
As to `CCCCOC(=O)c1ccc(O)cc1`, the Potency entry was “inactive”.
On to `C[N+](C)(C)CCCCCC[N+](C)(C)C`, for which the Potency entry is “inactive”.
Same read-out and setting: the entry for `CC(=O)OCC1=C(C(=O)O)N2C(=O)[C@@H](NC(=O)Cc3cccs3)[C@H]2SC1` is “inactive”.
Still for that read-out and setting: as for `CCn1cc(C(=O)O)c(=O)c2cc(F)c(N3CCNC(C)C3)c(F)c21` (stereo unspecified), the entry is “inactive”; as for `Clc1ccc2nsnc2c1NC1=NCCN1`, “inactive”.
Consider `O=C1[C@@H]2[C@H]3CC[C@H](C3)[C@@H]2C(=O)N1CCCCN1CCN(c2ncccn2)CC1`, for which the Potency result was “inactive”.
For `CCOC(=O)c1ccccc1O`, the Potency result was “inactive”.
Still for that read-out and setting: as for `COCCc1ccccn1`, the entry is “inactive”; as for `O=c1cc[nH]c(=S)[nH]1`, “inactive”.
The same measure, in the same setting: as for `CC(=O)[C@H]1CC[C@H]2[C@@H]3C[C@H](C)C4=CC(=O)CC[C@]4(C)[C@H]3[C@@H](O)C[C@]12C`, the entry is “inactive”; as for `O=C(N/N=C/c1ccccc1O)c1ccncc1`, “inactive”; as for `CN=C(N)NC(=O)Nc1c(C)cccc1C`, “inactive”.
Take `COc1cc(NS(=O)(=O)c2ccc(N)cc2)nc(C)n1`: the Potency entry is “inactive”.
Same read-out and setting: the entry for `O=c1[nH]c(=O)n([C@H]2C[C@H](O)[C@@H](CO)O2)cc1Br` is “inactive”; for `OCc1ccc(Cl)cc1Cl` it is “inactive”.
Same read-out and setting: the entry for `CO/N=C(/C(=O)N[C@@H]1C(=O)N2C(C(=O)OCOC(=O)C(C)(C)C)=C(C)CS[C@H]12)c1csc(N)n1` is “inactive”; for `N[C@@H](COP(=O)(O)O)C(=O)O` it is “inactive”; for `O=C(O)CN(CCN(CC(=O)O)CC(=O)O)CCN(CC(=O)O)CC(=O)O` it is “inactive”.
Still for that read-out and setting: as for `CN[C@@H]1[C@H](O)[C@H](NC)[C@H]2O[C@@]3(O)C(=O)C[C@@H](C)O[C@H]3O[C@@H]2[C@H]1O`, the entry is “inactive”; as for `Cc1ccc(C(=O)C(C)CN2CCCCC2)cc1` (stereo unspecified), “inactive”; as for `CCc1cccc(CC)c1NC(=O)CN(CC(=O)O)CC(=O)O`, “inactive”.
In the case of `O=C(O)c1cc(=O)c2c(OCC(O)COc3cccc4oc(C(=O)O)cc(=O)c34)cccc2o1`, the Potency entry was “inactive”.
